Experimental data as given in ChEMBL document CHEMBL1961873, “Compounds: GSK PKIS; Assays: Nanosyn kinase panel” (2012).

Experiments:
[1] = target: Serine/threonine-protein kinase PAK 6 (Homo sapiens) (UniProt Q9NQU5); settings: at 1 µM;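 also: values are mean percent inhibition of PAK6 kinase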
[2] = tested on: Tyrosine-protein kinase ABL1 (Homo sapiens), P00519 [E255K]; settings: at 0.1 µM
[3] = tested on: Tyrosine-protein kinase ABL1 (Homo sapiens), P00519 [E255K]; settings: at 1 µM
[4] = tested on: Tyrosine-protein kinase ABL1 (Homo sapiens), P00519 [H396P]; settings: at 0.1 µM
[5] = tested on: Tyrosine-protein kinase ABL1 (Homo sapiens), P00519 [H396P]; settings: at 1 µM
[6] = tested on: Tyrosine-protein kinase ABL1 (Homo sapiens), P00519 [M351T]; settings: at 0.1 µM
[7] = tested on: Tyrosine-protein kinase ABL1 (Homo sapiens), P00519 [M351T]; settings: at 1 µM
[8] = tested on: Tyrosine-protein kinase ABL1 (Homo sapiens), P00519 [Q252H]; settings: at 0.1 µM
[9] = tested on: Tyrosine-protein kinase ABL1 (Homo sapiens), P00519 [Q252H]; settings: at 1 µM
[10] = tested on: Tyrosine-protein kinase ABL1 (Homo sapiens), P00519 [T315I]; settings: at 0.1 µM
[11] = tested on: Tyrosine-protein kinase ABL1 (Homo sapiens), P00519 [T315I]; settings: at 1 µM
[12] = tested on: Tyrosine-protein kinase ABL1 (Homo sapiens), P00519 [Y253F]; settings: at 0.1 µM
[13] = tested on: Tyrosine-protein kinase ABL1 (Homo sapiens), P00519 [Y253F]; settings: at 1 µM
[14] = target: Tyrosine-protein kinase ABL1 (Homo sapiens) (UniProt P00519); settings: at 0.1 µM
[15] = target: Tyrosine-protein kinase ABL1 (Homo sapiens) (UniProt P00519); settings: at 1 µM
[16] = target: ALK tyrosine kinase receptor (Homo sapiens) (UniProt Q9UM73); settings: at 0.1 µM
[17] = target: ALK tyrosine kinase receptor (Homo sapiens) (UniProt Q9UM73); settings: at 1 µM
[18] = target: Tyrosine-protein kinase ABL2 (Homo sapiens) (UniProt P42684); settings: at 0.1 µM
[19] = target: Tyrosine-protein kinase ABL2 (Homo sapiens) (UniProt P42684); settings: at 1 µM
[20] = target: Tyrosine-protein kinase receptor UFO (Homo sapiens) (UniProt P30530); settings: at 0.1 µM;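 also: values are mean percent inhibition of AXL from the GSK PKIS screen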
Chain of Tyrosine-protein kinase receptor UFO (Homo sapiens) (P30530 whole entry): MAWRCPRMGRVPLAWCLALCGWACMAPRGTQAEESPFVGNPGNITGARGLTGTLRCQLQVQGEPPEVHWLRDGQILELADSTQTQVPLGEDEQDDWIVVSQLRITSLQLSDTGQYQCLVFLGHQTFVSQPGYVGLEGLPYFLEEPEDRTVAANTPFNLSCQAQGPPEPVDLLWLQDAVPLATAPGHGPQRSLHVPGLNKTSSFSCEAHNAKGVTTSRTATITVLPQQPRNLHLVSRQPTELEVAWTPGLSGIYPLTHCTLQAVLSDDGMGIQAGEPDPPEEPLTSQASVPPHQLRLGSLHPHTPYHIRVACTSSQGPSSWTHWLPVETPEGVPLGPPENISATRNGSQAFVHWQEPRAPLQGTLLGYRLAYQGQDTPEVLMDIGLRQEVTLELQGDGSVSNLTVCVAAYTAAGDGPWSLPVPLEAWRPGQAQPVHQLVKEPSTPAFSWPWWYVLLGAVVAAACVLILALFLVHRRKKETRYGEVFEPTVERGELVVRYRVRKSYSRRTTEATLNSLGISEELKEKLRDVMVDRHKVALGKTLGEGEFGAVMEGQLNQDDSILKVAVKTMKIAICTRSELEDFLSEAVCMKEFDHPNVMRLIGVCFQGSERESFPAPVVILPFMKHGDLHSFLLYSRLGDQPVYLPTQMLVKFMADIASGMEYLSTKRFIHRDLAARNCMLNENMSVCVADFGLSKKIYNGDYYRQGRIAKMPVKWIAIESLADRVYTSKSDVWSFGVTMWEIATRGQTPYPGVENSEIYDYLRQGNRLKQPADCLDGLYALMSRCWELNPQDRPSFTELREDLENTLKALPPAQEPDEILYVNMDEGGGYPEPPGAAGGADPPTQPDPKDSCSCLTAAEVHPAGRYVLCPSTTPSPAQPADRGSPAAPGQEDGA

Chain of Serine/threonine-protein kinase PAK 6 (Homo sapiens) (Q9NQU5 whole entry, looked up): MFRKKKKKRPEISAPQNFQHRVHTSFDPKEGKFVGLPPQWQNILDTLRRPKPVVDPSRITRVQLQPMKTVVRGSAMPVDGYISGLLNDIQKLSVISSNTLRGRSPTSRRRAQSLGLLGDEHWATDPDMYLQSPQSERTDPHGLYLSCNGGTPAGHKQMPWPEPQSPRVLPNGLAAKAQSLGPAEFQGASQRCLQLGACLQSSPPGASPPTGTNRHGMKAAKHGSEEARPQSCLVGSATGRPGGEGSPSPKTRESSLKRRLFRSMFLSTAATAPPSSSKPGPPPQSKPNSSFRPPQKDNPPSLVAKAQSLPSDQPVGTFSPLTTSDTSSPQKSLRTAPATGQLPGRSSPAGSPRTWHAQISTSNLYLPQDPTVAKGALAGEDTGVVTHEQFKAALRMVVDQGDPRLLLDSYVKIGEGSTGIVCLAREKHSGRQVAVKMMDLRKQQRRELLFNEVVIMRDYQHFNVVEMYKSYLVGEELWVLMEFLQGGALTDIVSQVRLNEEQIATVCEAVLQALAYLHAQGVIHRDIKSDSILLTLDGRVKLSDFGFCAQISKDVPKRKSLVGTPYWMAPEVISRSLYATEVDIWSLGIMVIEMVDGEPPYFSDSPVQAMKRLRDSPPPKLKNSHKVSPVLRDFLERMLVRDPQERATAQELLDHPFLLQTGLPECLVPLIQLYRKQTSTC
Chain of ALK tyrosine kinase receptor (Homo sapiens) (Q9UM73 19-1620 limits assumed): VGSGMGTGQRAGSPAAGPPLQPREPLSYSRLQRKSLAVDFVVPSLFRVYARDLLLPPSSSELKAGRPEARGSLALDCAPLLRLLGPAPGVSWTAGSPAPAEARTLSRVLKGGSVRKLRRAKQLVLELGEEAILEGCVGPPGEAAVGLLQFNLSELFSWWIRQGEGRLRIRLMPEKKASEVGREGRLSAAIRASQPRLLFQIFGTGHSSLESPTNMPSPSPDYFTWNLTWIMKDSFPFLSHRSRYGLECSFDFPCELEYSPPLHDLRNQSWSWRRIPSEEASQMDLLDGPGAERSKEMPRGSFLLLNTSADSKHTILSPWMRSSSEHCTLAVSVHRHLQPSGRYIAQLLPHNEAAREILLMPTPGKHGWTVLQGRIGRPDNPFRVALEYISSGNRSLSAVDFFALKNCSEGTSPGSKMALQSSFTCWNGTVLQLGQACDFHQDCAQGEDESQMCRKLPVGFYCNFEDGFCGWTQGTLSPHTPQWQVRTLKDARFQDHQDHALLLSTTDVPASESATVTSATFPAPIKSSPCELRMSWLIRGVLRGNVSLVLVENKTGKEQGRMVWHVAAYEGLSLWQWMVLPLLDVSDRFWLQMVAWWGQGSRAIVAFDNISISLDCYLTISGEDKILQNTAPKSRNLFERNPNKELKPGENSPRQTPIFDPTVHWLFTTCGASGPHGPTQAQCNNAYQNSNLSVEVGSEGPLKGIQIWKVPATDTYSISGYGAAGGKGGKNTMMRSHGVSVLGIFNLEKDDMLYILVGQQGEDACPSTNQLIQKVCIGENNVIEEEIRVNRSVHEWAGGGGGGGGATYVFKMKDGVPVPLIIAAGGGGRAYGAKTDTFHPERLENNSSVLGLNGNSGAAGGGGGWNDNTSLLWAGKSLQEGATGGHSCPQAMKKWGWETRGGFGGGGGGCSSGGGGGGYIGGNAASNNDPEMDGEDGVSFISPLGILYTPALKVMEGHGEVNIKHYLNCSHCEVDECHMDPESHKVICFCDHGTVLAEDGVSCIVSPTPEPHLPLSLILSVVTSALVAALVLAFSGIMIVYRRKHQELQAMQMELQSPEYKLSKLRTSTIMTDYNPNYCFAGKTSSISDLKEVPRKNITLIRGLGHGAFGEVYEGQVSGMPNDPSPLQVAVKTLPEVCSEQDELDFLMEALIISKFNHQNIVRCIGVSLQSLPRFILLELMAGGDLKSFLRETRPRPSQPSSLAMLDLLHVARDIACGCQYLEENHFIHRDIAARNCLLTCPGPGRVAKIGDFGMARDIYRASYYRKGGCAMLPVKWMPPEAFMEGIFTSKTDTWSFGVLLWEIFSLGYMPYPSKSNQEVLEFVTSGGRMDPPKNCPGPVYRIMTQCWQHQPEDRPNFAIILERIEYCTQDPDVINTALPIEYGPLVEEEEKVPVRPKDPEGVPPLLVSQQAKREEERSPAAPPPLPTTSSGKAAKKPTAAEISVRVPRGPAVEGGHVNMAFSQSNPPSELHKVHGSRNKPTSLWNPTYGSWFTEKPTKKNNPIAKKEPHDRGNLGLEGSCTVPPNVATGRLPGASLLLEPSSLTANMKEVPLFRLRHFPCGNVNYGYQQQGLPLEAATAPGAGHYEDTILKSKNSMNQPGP
Chain of Tyrosine-protein kinase ABL2 (Homo sapiens) (P42684 whole entry): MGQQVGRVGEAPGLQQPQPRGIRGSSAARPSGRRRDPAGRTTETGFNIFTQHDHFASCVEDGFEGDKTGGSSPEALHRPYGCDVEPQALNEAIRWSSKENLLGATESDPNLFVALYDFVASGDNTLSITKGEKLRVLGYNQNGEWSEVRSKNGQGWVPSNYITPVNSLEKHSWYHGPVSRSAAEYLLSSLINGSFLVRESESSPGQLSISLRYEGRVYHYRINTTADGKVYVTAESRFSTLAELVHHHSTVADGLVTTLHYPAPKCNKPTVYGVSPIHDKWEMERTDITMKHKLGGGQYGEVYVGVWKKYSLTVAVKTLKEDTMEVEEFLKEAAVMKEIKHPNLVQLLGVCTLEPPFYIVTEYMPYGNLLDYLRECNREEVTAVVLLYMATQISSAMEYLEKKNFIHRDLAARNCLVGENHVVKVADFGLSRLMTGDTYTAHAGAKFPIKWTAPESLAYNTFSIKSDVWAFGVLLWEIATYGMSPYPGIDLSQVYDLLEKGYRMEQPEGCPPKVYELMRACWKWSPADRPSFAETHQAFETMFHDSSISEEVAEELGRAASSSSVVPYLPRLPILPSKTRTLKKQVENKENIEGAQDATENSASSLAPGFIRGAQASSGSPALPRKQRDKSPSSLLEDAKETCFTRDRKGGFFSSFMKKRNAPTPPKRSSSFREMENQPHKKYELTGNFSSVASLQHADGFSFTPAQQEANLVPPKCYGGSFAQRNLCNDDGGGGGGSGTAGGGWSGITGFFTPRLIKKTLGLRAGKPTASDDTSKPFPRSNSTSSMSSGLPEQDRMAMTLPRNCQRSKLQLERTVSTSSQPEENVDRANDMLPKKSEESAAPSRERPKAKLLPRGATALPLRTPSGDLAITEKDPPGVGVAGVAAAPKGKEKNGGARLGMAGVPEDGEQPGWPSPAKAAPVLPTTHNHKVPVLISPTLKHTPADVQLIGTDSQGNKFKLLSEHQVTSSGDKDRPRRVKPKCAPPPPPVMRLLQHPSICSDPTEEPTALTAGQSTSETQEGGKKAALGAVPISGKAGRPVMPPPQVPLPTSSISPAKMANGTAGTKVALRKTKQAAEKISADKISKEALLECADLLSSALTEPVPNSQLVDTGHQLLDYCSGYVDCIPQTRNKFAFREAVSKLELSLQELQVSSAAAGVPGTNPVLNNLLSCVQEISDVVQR

SMILES	inhibition [1]	inhibition [2]	inhibition [3]	inhibition [4]	inhibition [5]	inhibition [6]	inhibition [7]	inhibition [8]	inhibition [9]	inhibition [10]	inhibition [11]	inhibition [12]	inhibition [13]	inhibition [14]	inhibition [15]	inhibition [16]	inhibition [17]	inhibition [18]	inhibition [19]	inhibition [20]
CCc1nn2ncccc2c1-c1ccnc(NC2CC2)n1	-4.39%	0.71%	4.01%	3.05%	6.43%	1.9%	4.54%	2.92%	7.3%	0.33%	1.06%	1.02%	4.43%	5.52%	6.81%	1.99%	5.07%	2.35%	5.86%	-2.55%
c1cc(-c2cnn3nc(N4CCOCC4)ccc23)nc(NC2CC2)n1	6.8%	2.12%	3.25%	3.02%	5.18%	3.02%	4.81%	2.61%	6.62%	2.17%	2.55%	3.63%	6.41%	3.71%	13.7%	2.05%	9.86%	3.73%	9.11%	-3.58%
COc1ccc(-c2cc(-c3c[nH]nc3-c3ccccn3)ccn2)cc1	-3.15%	9.84%	40.9%	20.2%	64.2%	15.3%	63.3%	10.8%	41%	3.29%	5.41%	12.3%	48.3%	14.1%	59.8%	3.73%	5.23%	3.35%	35.6%	-6.83%
COc1ccc(CNC(=O)c2ccc(-c3cc(-c4nnc(C)o4)ccc3C)cc2)cc1	11.5%	2.05%	0.78%	2.7%	4.47%	2.42%	5.1%	1.38%	4.42%	0.75%	6.32%	3.15%	5.25%	4.76%	6.46%	0.25%	-0.53%	4.31%	4.39%	4.83%
COc1ccc(-c2nn3ncccc3c2-c2ccnc(Nc3ccc4c(c3)OCCO4)n2)cc1	-1.85%	-0.56%	13.9%	3.27%	34.6%	20.9%	63.3%	11.9%	55%	2.65%	32.3%	2.95%	33.3%	2.5%	25.8%	8.08%	35.2%	5.47%	33.2%	1.61%
COc1cc2c(cc1Nc1nc(Nc3ccsc3C(N)=O)c3cc[nH]c3n1)N(C(=O)CN(C)C)CCC2(C)C	3.1%	0.79%	4.14%	4.5%	2.9%	2.15%	1.57%	4.15%	2.78%	3.19%	3.95%	3.45%	4.27%	2.57%	6.2%	95.7%	78.5%	2.86%	4.17%	47.4%
Nc1ncc(-c2cccc(S(N)(=O)=O)c2)c2scc(-c3ccc(F)c(Cl)c3)c12	-1.87%	35.4%	84.7%	69.4%	93.5%	64.2%	93.9%	55.3%	91.4%	5.83%	35%	62.6%	92.4%	60.5%	87.6%	4.32%	13.8%	35.4%	78.4%	-4.87%
